Consider nine molecules from PubChem BioAssay (Tox21).

Inconclusive results are not listed. Activity calls are given as the source filed them. Unless noted, the call rests on the fitted dose curve; in most records, active means well fitted curve in the direction sought with a large enough effect in the repeat runs; inconclusive means weak or mixed curves; inactive means no such curve, though single readings can be large; an effect the other way counts as inactive or inconclusive.

Assay [1] can be described thus: qHTS RealTime-Glo MT Cell Viability Assay in HEK293 cells - 0 hour (AID 1224880). Further: top concentration of the series differs between compounds; nearly all actives have a fitted effect of over 45% in size. In short, it runs like this: (§1)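 HEK293 cells mixed with RealTime-Glo reagents (NanoLuc plus cell-permeant prosubstrate) at 600 cells/well, preincubated 5 h at 37 C/5% CO2, then given 23 nL compound in DMSO. Nonlytic luminescence from viable cells was read at 0, 8, 16, 24, 32 and 40 h.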

Assay [2] can be described thus: A CellTox Green Cytotoxicity Assay to monitor cytotoxicity in HEK293 cells - 32 hour (AID 1224881). Further: nearly all actives have a fitted effect of over 40% in size. The essentials:
(§2)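 HEK293 cells premixed with CellTox Green dye were seeded at 600 cells/well and left 5 h at 37 C/5% CO2 before pin transfer of 23 nL compound in DMSO. Fluorescence from dye bound to dead-cell DNA was read during 40 h treatment.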

Assay [3] is described as follows: A CellTox Green Cytotoxicity Assay to monitor cytotoxicity in HepG2 cells - 0 hour (AID 1224882). Further: nearly all actives have a fitted effect of over 35% in size. The essentials: (§3)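 HepG2 cells were seeded together with the CellTox Green dye at 600 cells/well, left 5 h at 37 C/5% CO2, then given compounds in DMSO. Fluorescence from dye bound to dead-cell DNA was read repeatedly over 40 h of treatment at 37 C.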
Assay [4] is described as follows: A CellTox Green Cytotoxicity Assay to monitor cytotoxicity in HEK293 cells - 8 hour (AID 1224884). Further: nearly all actives have a fitted effect of over 35% in size. In short, it runs like this: as §2
Assay [5] is described as follows: qHTS RealTime-Glo MT Cell Viability Assay in HepG2 cells - 16 hour (AID 1224885). Further: nearly all actives have a fitted effect of over 50% in size. The essentials:
(§4)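 Cells + NanoLuc/prosubstrate dispensed (600 cells/well) → 5 h at 37 C/5% CO2 → compounds in DMSO transferred → 40 h incubation at 37 C, luminescence read at 0, 8, 16, 24, 32, 40 h.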
A general note: qHTS replaces the single test concentration by a dilution series.

Assay [6] in a line: qHTS RealTime-Glo MT Cell Viability Assay in HEK293 cells - 24 hour (AID 1224886). Further: nearly all actives have a fitted effect of over 50% in size. Further: potency means the concentration at half of the fitted maximal effect. The essentials: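 Tox21 10K qHTS, HEK293, 600 cells/well, RealTime-Glo reagent co-dispensed with cells; 5 h preincubation, compound by pintool, 37 C, luminescence at 0–40 h.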
A short description of assay [7]: qHTS RealTime-Glo MT Cell Viability Assay in HEK293 cells - 8 hour (AID 1224887). Further: nearly all actives have a fitted effect of over 50% in size. Further: potency means the concentration at half of the fitted maximal effect. The essentials:
as §1

Assay [8] in a line: A CellTox Green Cytotoxicity Assay to monitor cytotoxicity in HEK293 cells - 16 hour (AID 1224888). Further: nearly all actives have a fitted effect of over 35% in size. The essentials: as §2
Assay [9] can be described thus: qHTS RealTime-Glo MT Cell Viability Assay in HepG2 cells - 0 hour (AID 1224889). Further: nearly all actives have a fitted effect of over 50% in size. The essentials:
as §4

The nature of assay [10]: A CellTox Green Cytotoxicity Assay to monitor cytotoxicity in HepG2 cells - 8 hour (AID 1224890). Further: nearly all actives have a fitted effect of over 45% in size. The essentials:
as §3

Assay [11] is described as follows: qHTS assay to identify small molecule antagonists of the estrogen receptor alpha (ER-alpha) signaling pathway using the BG1 cell line in the presence of 0.1 nM 17-beta-estradiol - cell viability counter screen (AID 1259241). Further: nearly all actives have a fitted effect of over 40% in size. The essentials: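 Live-cell protease activity (CellTiter-Fluor fluorescence, 30 min) was read in the same wells after VM7Luc4E2 cells had been exposed to compounds with 0.1 nM 17beta-estradiol for 22 hr at 37C.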

A short description of assay [12]: qHTS assay to identify small molecule antagonists of the androgen receptor (AR) signaling pathway using the MDA cell line in the presence of 0.5 nM R1881 - cell viability counter screen (AID 1259242). Further: nearly all actives have a fitted effect of over 45% in size. The essentials:
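MDA-kb2 cells (human breast carcinoma, stably carrying MMTV-luciferase reporter) were exposed to compounds with 0.5 nM R1881 (final) for 16 hr at 37C, 0% CO2; viability then read as live-cell protease fluorescence (CellTiter-Fluor, 30 min) in the same wells.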

Assay [13] can be described thus: qHTS assay to identify small molecule HDAC inhibitors (AID 1259364). Further: nearly all actives have a fitted effect of over 45% in size. Further: potency means the concentration at half of the fitted maximal effect. In short, it runs like this: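 Wild-type HCT-116 cells were plated overnight, exposed to compounds for 2 h at 37 °C, then given HDAC-Glo class I/II luminogenic reagent for 30 min at room temperature before luminescence was read.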
The nature of assay [14]: qHTS assay to identify small molecule HDAC inhibitors - cell viability counter screen (AID 1259365). In short, it runs like this: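 HCT-116 (wild type), 1,500 cells/well, overnight 37C/5% CO2; compound in DMSO 2hr; CellTiter-Glo 30min RT; luminescence read.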
Assay [15] in a line: qHTS assay to identify small molecule agonists of the sonic hedgehog signaling (Shh) pathway - cell viability counter screen (AID 1259366). Further: nearly all actives have a fitted effect of over 50% in size. The essentials:
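CellTiter-Fluor fluorescence read-out, 1 hr at 37C, added after 23hr compound exposure. Cells: 3T3 Gli1-Luc, an NIH/3T3 clone with stably integrated Gli1-Luc reporter, plated 4hr before compound.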

A short description of assay [16]: qHTS assay to identify small molecule antagonists of the sonic hedgehog signaling (Shh) pathway - cell viability counter screen (AID 1259367). Further: nearly all actives have a fitted effect of over 55% in size. The essentials: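 NIH/3T3-derived Gli1-Luc reporter cells, 2,000/well, plated 4 hr before compound addition, then stimulated with conditioned medium for 24 hr at 37C. Viability measured in the same wells by CellTiter-Fluor fluorescence, reagent added at 23 hr for 1 hr.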

Assay [17] is described as follows: A CellTox Green Cytotoxicity Assay to monitor cytotoxicity in HepG2 cells - 32 hour (AID 1224883). Further: nearly all actives have a fitted effect of over 50% in size. Further: potency means the concentration at half of the fitted maximal effect. In short, it runs like this:
as §3

Assay [18] in a line: qHTS assay to identify small molecule phospholipidosis (PLD) inducers (AID 1259344; active means well fitted curve in the direction sought with a large enough effect; an effect the other way counts as inactive or inconclusive). In short, it runs like this: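 HepG2 cells, 900/well, treated with compound plus LipidTOX Red for 24 h at 37 C; amiodarone positive and DMSO negative controls. Fixed with paraformaldehyde/Hoechst, then high-content imaging scored LipidTOX pit count and integrated intensity per well and per cell.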

In assay [19] the target is Estrogen receptor (Homo sapiens) (UniProt P03372). As to the kind of experiment: qHTS assay to identify small molecule antagonists of the estrogen receptor alpha (ER-alpha) signaling pathway using the BG1 cell line in the presence of 0.1 nM 17-beta-estradiol (AID 1259244). Further: nearly all actives have a fitted effect of over 50% in size. The essentials:
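VM7Luc4E2 cells (endogenous full-length ER-alpha, stable 4xERE-luciferase) were grown 5 days in phenol red-free medium with charcoal-stripped FBS, then exposed 22 h at 37C to compounds plus 0.1 nM (final) 17beta-estradiol; ONE-Glo luminescence read-out.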

Sequence of Estrogen receptor (Homo sapiens) (P03372 whole entry, looked up): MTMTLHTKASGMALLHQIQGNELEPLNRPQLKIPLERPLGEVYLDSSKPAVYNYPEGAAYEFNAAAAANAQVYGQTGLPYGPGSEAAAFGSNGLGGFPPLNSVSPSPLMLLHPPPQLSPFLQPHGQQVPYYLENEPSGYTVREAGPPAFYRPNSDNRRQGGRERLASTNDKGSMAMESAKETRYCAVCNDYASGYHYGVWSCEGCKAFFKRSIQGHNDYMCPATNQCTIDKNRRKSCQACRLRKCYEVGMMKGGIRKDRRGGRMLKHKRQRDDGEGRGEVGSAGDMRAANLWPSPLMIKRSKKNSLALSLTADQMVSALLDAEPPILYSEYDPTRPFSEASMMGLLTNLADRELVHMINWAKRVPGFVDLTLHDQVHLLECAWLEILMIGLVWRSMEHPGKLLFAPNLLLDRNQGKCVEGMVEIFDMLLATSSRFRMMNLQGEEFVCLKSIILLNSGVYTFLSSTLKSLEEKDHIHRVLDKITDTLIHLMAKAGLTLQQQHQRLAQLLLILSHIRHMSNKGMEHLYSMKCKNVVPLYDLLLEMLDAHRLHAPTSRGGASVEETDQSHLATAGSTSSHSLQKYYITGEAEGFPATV

`COC(=O)c1ccc(C(=O)OC)c(C(=O)OC)c1`: the result in assay [1], in [5], in assay [11], in [12], in assay [14] and in [16] was inactive. Further, the Potency result in assay [2], in assay [3], in [4], in assay [6], in assay [7] and in [8] was “inactive” throughout. Also, the Potency entry in assay [9], in assay [10], in assay [13] and in assay [15] was “inactive” throughout.
For `c1cc(CN2CCCCC2)cc(OCCCNc2nc3ccccc3s2)c1`, the outcome in [1], in assay [11] and in assay [14] was inactive. Besides, the Potency entry in assay [2], in assay [3], in assay [4], in assay [8], in [9] and in [10] was “inactive” each time. The Potency result in [18] and in assay [13] was “inactive” each time. Besides, the figures for the Potency in assay [17], in assay [6] and in assay [7] were 23.9 µM (active), 9.52 µM (active) and 9.52 µM (active), respectively.
Consider `CC(=O)O[C@H](CC(=O)[O-])C[N+](C)(C)C`, for which the call in assay [1], in assay [5], in assay [11], in [12], in assay [19] and in assay [14] was inactive. Besides, the molecule was called inactive in assay [16]. Moreover, the Potency entry in [2], in assay [17], in [4], in assay [6], in assay [7] and in assay [8] was “inactive” in each case. Further, the Potency entry in assay [9], in assay [10], in assay [13] and in assay [15] was “inactive” throughout.
For `CCC(C)(C)C1CCC(OC)CC1` (stereo unspecified), the outcome in assay [1], in assay [5], in assay [11], in [12], in [19] and in assay [14] was inactive. Further, the molecule was called inactive in assay [16]. Also, the Potency result in assay [2], in assay [3], in assay [17], in assay [4], in assay [7] and in assay [8] was “inactive” throughout. Also, the Potency entry in assay [9], in assay [10], in [13] and in assay [15] was “inactive” in each case.
`Nc1ccc2cc(S(=O)(=O)O)ccc2c1`: the call in [1], in assay [5], in assay [11], in assay [12], in assay [19] and in assay [14] was inactive. Further, the result in assay [16] was inactive. Further, the Potency entry in assay [3], in assay [17], in [4], in [6], in [7] and in assay [8] was “inactive” each time. The Potency entry in assay [9], in assay [10], in assay [13] and in assay [15] was “inactive” throughout.
On to `c1ccc(CCCc2ccccn2)cc1`, for which the outcome in assay [1], in assay [5], in assay [11], in assay [12], in [19] and in assay [14] was inactive. Also, the result in assay [16] was inactive. The Potency result in assay [3], in [17], in assay [4], in assay [6], in [7] and in [8] was “inactive” in each case. Moreover, the Potency result in assay [9], in assay [10] and in [15] was “inactive” throughout. Moreover, in assay [13], the Potency was 4.33 µM (active).
Turning to `CSc1nc(NC2CC2)nc(NC(C)(C)C)n1`, the outcome in [1], in assay [5], in assay [11], in assay [12] and in assay [14] was inactive. Further, the Potency entry in [3], in [17], in assay [4], in assay [8], in assay [9] and in [10] was “inactive” each time. Further, the Potency entry in assay [13] and in assay [15] was “inactive” throughout. Further, the Potency in assay [6] was 21.9 µM (active); in assay [7], 19.5 µM (active).
As for `CCCCC=O`, the result in assay [1], in assay [5], in assay [11], in [12], in assay [14] and in assay [16] was inactive. Moreover, the Potency result in assay [3], in assay [17], in assay [4], in assay [6], in [7] and in assay [8] was “inactive” throughout. For the same molecule, the Potency result in [9], in assay [10], in [13] and in assay [15] was “inactive” in each case.
With `NC(=O)CCCCC1CCSS1` (stereo unspecified), the molecule was called inactive in [1], in [5], in [11], in [12], in assay [19] and in assay [14]. Besides, the call in [16] was inactive. The Potency entry in [2], in assay [17], in [4], in assay [6], in [7] and in [8] was “inactive” each time. For the same molecule, the Potency entry in assay [9], in [18], in [13] and in assay [15] was “inactive” each time.
